Assay results as given in PubChem BioAssay AID488969 (Vanderbilt High Throughput Screening Facility, 2010).
Whole data set: some 110,000 compounds, median “z-score” near -0.1, cut for the highest 2% near 2. The sample as a whole holds a higher share of the highest values than the screen did. The source made the active and inactive calls.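 How the source made its calls: active means z-score in the third read window above 3 or below -3; inactive means the rest.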

Target: Metabotropic glutamate receptor 8 (Rattus norvegicus) (UniProt P70579)
Sequence (P70579 whole entry, looked up): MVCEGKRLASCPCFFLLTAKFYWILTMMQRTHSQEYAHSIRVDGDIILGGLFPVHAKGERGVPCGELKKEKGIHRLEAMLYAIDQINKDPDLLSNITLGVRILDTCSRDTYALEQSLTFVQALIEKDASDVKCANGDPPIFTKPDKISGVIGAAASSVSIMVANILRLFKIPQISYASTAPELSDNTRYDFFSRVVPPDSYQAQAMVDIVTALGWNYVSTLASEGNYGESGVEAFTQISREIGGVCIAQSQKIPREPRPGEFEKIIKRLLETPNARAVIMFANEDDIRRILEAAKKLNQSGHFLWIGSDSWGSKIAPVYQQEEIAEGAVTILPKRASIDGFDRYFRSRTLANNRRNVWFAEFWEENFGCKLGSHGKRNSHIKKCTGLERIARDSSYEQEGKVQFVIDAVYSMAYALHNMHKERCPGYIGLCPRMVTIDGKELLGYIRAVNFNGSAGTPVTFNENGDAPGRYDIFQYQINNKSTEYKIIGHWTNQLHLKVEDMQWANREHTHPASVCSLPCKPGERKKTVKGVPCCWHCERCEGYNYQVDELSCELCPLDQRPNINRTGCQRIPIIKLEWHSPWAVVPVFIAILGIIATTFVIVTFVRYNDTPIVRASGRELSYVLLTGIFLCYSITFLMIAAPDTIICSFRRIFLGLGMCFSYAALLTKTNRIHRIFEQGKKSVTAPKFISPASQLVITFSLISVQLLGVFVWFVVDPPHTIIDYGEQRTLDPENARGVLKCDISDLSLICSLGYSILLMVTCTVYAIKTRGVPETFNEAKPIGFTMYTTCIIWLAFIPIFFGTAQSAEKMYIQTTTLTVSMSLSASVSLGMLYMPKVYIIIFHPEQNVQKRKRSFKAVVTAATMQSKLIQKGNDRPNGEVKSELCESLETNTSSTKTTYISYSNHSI
Experiment: rat mGluR8 modulators via GIRK flux, primary screen, cell-based, thallium flux, HTS (AID 488969)
Settings: HEK293 rat mGluR8, GIRK (G protein-gated inwardly rectifying potassium channel) thallium flux, FluoZin2; at 10 µM; stronger effect = higher value; submaximal glutamate (EC20) added with thallium

SMILES | z-score
Cc1nn(C)c(Cl)c1NC(=O)OCc1ccccc1 | -0.064
CCNC(=S)N1CCN(c2ccc([N+](=O)[O-])cc2)CC1 | 0.99
O=S(=O)(NCc1ccccn1)c1ccccc1 | -0.362
Cn1c(SCC(=O)c2ccccc2F)nnc1C1CC1 | -0.74
Cc1ccccc1C(=O)N1CCN(c2ccc([N+](=O)[O-])c(NCc3cccnc3)c2)CC1 | -0.418
Cc1cc(C(=O)NCC(=O)OCC(=O)N(C(C)C)C(C)C)ccc1[N+](=O)[O-] | -0.0582
COc1ccc(NC(=O)c2cccc(F)c2)cc1Cl | -0.393
CCc1ccc2nc(-c3cccc(C)c3)nc(SCC(=O)NCC3CCCO3)c2c1 (centres undefined) | -0.227
CSC(=NC(C)c1ccccc1)NS(=O)(=O)c1cccs1 (centres undefined) | 0.148
O=c1[nH]c2ccc(Cl)cc2c(=O)n1Cc1ccco1 | 5.27 (active)
CCOC(=O)C1=C(C)Nc2sc(C(=O)c3ccc(C)cc3)c(N)c2C1c1ccc(C(=O)OC)cc1 (centres undefined) | -0.284
CCn1c(SCC(=O)NC(C)(C)C)nnc1-c1ccoc1C | 0.155
Cc1csc(N(C(=O)c2cccc(S(=O)(=O)N(C)C)c2)c2ccccc2)n1 | 2.2
CCc1ccc(C(=O)NC(=S)Nc2ccc3c(c2)OCCO3)cc1 | 0.946
Cc1nn(-c2ccc3nnc(Br)n3n2)c(C)c1Br | -0.48
CCn1c(=O)c2ccccc2n2c(SCC(=O)N3CCc4ccccc4C3)nnc12 | 1.51
Cc1ccc(NC(=S)NNc2ncc(C(F)(F)F)cc2Cl)c(C)c1 | 2.04
CC(C)c1ccc2occ(-c3nn[nH]n3)c(=O)c2c1 | 3.29 (active)
COc1ccc(-c2noc(CCC(=O)NC3CCN(Cc4ccccc4)CC3)n2)cc1 | 0.924
Cc1cccc(Oc2ncc(-c3ccc(Cl)cc3)cn2)c1 | 0.0612
O=c1[nH]cnc2scc(-c3ccc(-c4ccccc4)cc3)c12 | 0.454
Cc1nn(C)c(C)c1/C=C(\C#N)C(N)=O | -0.273
CCCCC(=O)Nc1cc(C(=O)NCCc2ccccc2)ccc1Cl | 0.145
COc1cc(OC)cc(-c2nnc(SCC(=O)N3CCCC3)o2)c1 | -0.103
Cc1ccc(C)c(NC(=S)NC(NC(=O)OCc2ccccc2)C(Cl)(Cl)Cl)c1 (centres undefined) | -0.108

SMILES | z-score
CCC(C)n1c(SCc2ccc([N+](=O)[O-])cc2)nc2ccsc2c1=O (centres undefined) | 0.36
C=CCn1c(NC(=O)CC)c(C(=O)OCC)sc1=S | -0.979
COc1ccc(NC(=O)CSc2nc3ccccc3c(=O)n2Cc2cccs2)c(OC)c1 | 0.00897
CCOC(=O)CSC1=C(C#N)C(=O)NC(c2ccc(OC)c(OC)c2)S1 (centres undefined) | 6.39 (active)
O=C(Nc1ccccc1-c1nc2ccccc2s1)c1ccco1 | -0.0204
COc1ccccc1NC(=O)NCc1ccc2c(c1)OCO2 | 0.532
Cc1ccc(C(=O)Nc2nnc(-c3ccco3)o2)cc1 | 0.435
CC(C)(C)NS(=O)(=O)c1ccc(NS(C)(=O)=O)cc1 | -0.0947
S=C(NCc1ccc(Cl)cc1Cl)Nc1ccccc1 | 3.34 (active)
COc1cc(C(=O)OCC(=O)Nc2ccc3c(c2)OC(F)(F)O3)ccc1OCc1c(C)noc1C | -0.513
COc1ccc(C)cc1NC(=O)NCCC1=CCCCC1 | 10.6 (active)
NC(=O)CSc1ncc(-c2ccccc2)[nH]1 | 0.142
CCN(CC)S(=O)(=O)c1cc(NC(=O)COC(=O)c2sc3ccccc3c2Cl)ccc1C | -0.0136
O=C(NC(=S)Nc1ccccc1N1CCOCC1)c1ccc(-c2cccc(Cl)c2)o1 | 0.758
Cc1noc(/C=C/N(C)C)c1S(=O)(=O)N1CCCC(C(=O)NCCC2=CCCCC2)C1 (centres undefined) | -0.237
Cc1c(Br)c([N+](=O)[O-])nn1C(C)C(=O)NCc1cccs1 (centres undefined) | -0.152
O=C1CC(=C2c3ccccc3-c3ccccc32)C(=O)N1CCN1CCN(c2cccc(Cl)c2)CC1 | -0.0614
CCOc1ccc(-c2nc(C#N)c(NCc3ccc4c(c3)OCO4)o2)cc1 | 0.406
O=C(NCc1nc2ccccc2[nH]1)c1ccc(Cl)c(S(=O)(=O)N2CCCC2)c1 | -0.297
Cc1nc(NC(=S)NC(=O)c2cccs2)sc1C(=O)N(C)C | -0.329
CCc1nnc(NC(=O)c2cc(S(=O)(=O)N3CCN(c4ccccc4)CC3)ccc2Cl)s1 | -0.438
O=C(NC(Nc1nc2ccc([N+](=O)[O-])cc2s1)(C(F)(F)F)C(F)(F)F)c1ccccc1 | 6.52 (active)
CCCC(=O)OCC(=O)Nc1ccc(N=Nc2ccccc2)cc1 | 0.427
CC(C)(C)c1ccc(OCCON2C(=O)CCC2=O)c(Cl)c1 | 3.08 (active)
c1ccc(COc2cccc(CNn3cnnc3)c2)cc1 | -0.177

SMILES | z-score
CCN1CCN(C(=O)C(C)N(c2ccc(C)cc2)S(C)(=O)=O)CC1 (centres undefined) | 1.05
O=C(CN1CCCC1)N1c2ccccc2Sc2ccccc21 | -0.191
COc1ccc(NC(=O)CCCn2c(=S)[nH]c3ccccc3c2=O)cc1 | -0.514
CCC(C)NC(=O)/C(=C/c1ccco1)c1ccccc1 (centres undefined) | -0.109
O=C(CSc1ncnc2c1cnn2-c1ccc(F)cc1)NCc1ccc2c(c1)OCO2 | 0.54
Cc1ccc(C)c(NC(=S)c2ccccn2)c1 | -0.333
C=CCNC(=S)N/N=C(\C)c1cc(OC)c(OC)c(OC)c1 | -0.183
Cc1ccc(CNC(=O)C(=O)NCCCn2ccnc2)cc1 | -0.281
CN(C(=S)NC(=O)CCCOc1ccc(Cl)cc1Cl)c1ccccc1 | 4 (active)
Cc1cc(C(=O)CSc2nc3ccccc3o2)c(C)n1CC1CCCO1 (centres undefined) | -0.415
COc1cc2c(C(=O)N3CCN(C)CC3)c(C)n(-c3ccccc3)c2cc1Br | -0.333
CCCC12CN3CCN(CC(C3)/C1=N\NC(=O)Nc1ccccc1)C2 | -0.242
NC(=O)C1CCCN(C(=O)Nc2cccc3ccccc23)C1 (centres undefined) | 0.107
CC(C)c1ccc(-n2cccc2/C=C2/C(=N)N3C=CSC3=NC2=O)cc1 | 2.17
CCOC(=O)c1c(NC(=O)c2ccco2)sc2c1CCCCC2 | -0.506
COC(=O)c1ccccc1NC(=S)NC(=O)COc1ccc(C)cc1 | 2.28
c1ccc(-c2noc(CSc3nnnn3C3CCCCC3)n2)cc1 | -0.0529
COc1ccc(OC)c(C(=O)c2ccc(C(=O)Nc3cccc4ccccc34)cc2)c1 | 0.682
O=C(c1ccccc1)c1ccc(OCC(O)CN2CCN(S(=O)(=O)N3CCCCC3)CC2)cc1 (centres undefined) | 0.198
c1csc(Cn2c(-c3cccs3)nc3ccccc32)c1 | -1.65
C=C(C)CNC(=S)N/N=C/C1=CCC2CC1C2(C)C (centres undefined) | 0.611
O=C1c2ccccc2NC(c2ccc(-c3cccc(Cl)c3)o2)N1O (centres undefined) | 2.57
O=c1c(C(c2ccccc2)c2c(O)sc3ccccc3c2=O)c(O)sc2ccccc12 | 7.03 (active)
COc1ccc(CNC(=S)Nc2cccc(C)c2C)cc1 | -0.341
